# Test results as given in the supplement of paper PMC10037445.
# The full ranking holds about 2,900 compounds; the median of “NF-kB SEAP reporter activity, fold change vs agonist alone” is about 0.99, and the highest 2% start at about 2.6. This is one part of a sample in which the highest values are shown more often than they occur.
# What was measured:
# RAW-Dual [1] = experiment: NF-kB SEAP reporter activity, fold change vs agonist alone; cytotoxicity flag (confluency mask): not cytotoxic; higher = enhanced NF-kB activity
# How it was run: (§1)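 Cytotoxic wells were those whose IncuCyte confluency was below 70% of agonist controls in both mask sets. The cells were RAW-Dual macrophages at 50,000 cells/well in DMEM on 384-well plates, dosed with 50 nL of library stock by pin tool, stimulated with a PRR agonist 1 h later, and kept at 37 °C, 5% CO2 for 20 hours. IRF and NF-κB reporter activity, as fold change over agonist-alone wells, came from supernatant read by QuantiLuc luminescence and QuantiBlue absorbance, respectively.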
# RAW-Dual [2] = experiment: NF-kB SEAP reporter activity, fold change vs agonist alone; higher = enhanced NF-kB activity
# How it was run: as §1
# RAW-Dual [3] = experiment: NF-kB SEAP reporter activity, fold change vs agonist alone; cytotoxicity flag (confluency mask): cytotoxic (confluency <70% of control); higher = enhanced NF-kB activity
# How it was run: as §1
# [4] = agonist: ODN 1826 (TLR9) 0.5 ug/mL
# [5] = agonist: Pam2CSK4 (TLR2/6) 0.1 ug/mL
# [6] = agonist: Pam3CSK4 (TLR2/1) 0.1 ug/mL
# [7] = library stock concentration (final ~1000-fold dilution): 10 mM, cytotoxicity flag (confluency mask): not cytotoxic, agonist: Imiquimod (TLR7) […]
# [8] = library stock concentration (final ~1000-fold dilution): 10 mM, cytotoxicity flag (confluency mask): not cytotoxic, agonist: MPLA (TLR4) […]
# [9] = library stock concentration (final ~1000-fold dilution): 10 mM, cytotoxicity flag (confluency mask): cytotoxic (confluency <70% of control), agonist: Imiquimod (TLR7) […]
# [10] = library stock concentration (final ~1000-fold dilution): 10 mM, cytotoxicity flag (confluency mask): cytotoxic (confluency <70% of control), agonist: MPLA (TLR4) […]
smiles,measurement,setting,value
CNC(=O)c1ccccc1Nc1nc(Nc2ccc(N3CCOCC3)cc2OC)ncc1Cl (library stock concentration (final ~1000-fold dilution): 10 mM),NF-kB SEAP reporter activity,RAW-Dual [1]; agonist: LPS (TLR4) 0.1 ug/mL,0.332
same,NF-kB SEAP reporter activity,RAW-Dual [1]; [4],0.296
same,NF-kB SEAP reporter activity,RAW-Dual [1]; [5],0.134
same,NF-kB SEAP reporter activity,RAW-Dual [1]; [6],0.246
Cc1cc(N2CCOCC2)ccc1Nc1nc(NC2CCCCC2)c2nc[nH]c2n1 (library stock concentration (final ~1000-fold dilution): 10 mM),NF-kB SEAP reporter activity,RAW-Dual [1]; agonist: LPS (TLR4) 0.1 ug/mL,1.44
same,NF-kB SEAP reporter activity,RAW-Dual [1]; [4],0.814
same,NF-kB SEAP reporter activity,RAW-Dual [1]; [5],1
same,NF-kB SEAP reporter activity,RAW-Dual [1]; [6],0.926
CNC(=O)c1ccccc1Nc1nc(Nc2ccc(N3CCOCC3)cc2OC)ncc1Cl,NF-kB SEAP reporter activity,RAW-Dual [2]; [7],0.466
same,NF-kB SEAP reporter activity,RAW-Dual [2]; [8],0.594
Cc1cc(N2CCOCC2)cc2[nH]c(-c3c(NCC(O)c4cccc(Cl)c4)cc[nH]c3=O)nc12 (stereo unspecified) (library stock concentration (final ~1000-fold dilution): 10 mM),NF-kB SEAP reporter activity,RAW-Dual [1]; agonist: LPS (TLR4) 0.1 ug/mL,0.682
same,NF-kB SEAP reporter activity,RAW-Dual [1]; [4],3.16
same,NF-kB SEAP reporter activity,RAW-Dual [1]; [5],0.436
same,NF-kB SEAP reporter activity,RAW-Dual [1]; [6],0.595
Cc1cc(N2CCOCC2)ccc1Nc1nc(NC2CCCCC2)c2nc[nH]c2n1,NF-kB SEAP reporter activity,RAW-Dual [2]; [7],0.925
same,NF-kB SEAP reporter activity,RAW-Dual [2]; [8],1.04
Cl.NC12CC3CC(CC(C3)C1)C2 (library stock concentration (final ~1000-fold dilution): 10 mM),NF-kB SEAP reporter activity,RAW-Dual [1]; agonist: LPS (TLR4) 0.1 ug/mL,1.03
same,NF-kB SEAP reporter activity,RAW-Dual [1]; [4],0.798
same,NF-kB SEAP reporter activity,RAW-Dual [1]; [5],0.873
same,NF-kB SEAP reporter activity,RAW-Dual [1]; [6],1.02
Cl.NC12CC3CC(CC(C3)C1)C2,NF-kB SEAP reporter activity,RAW-Dual [2]; [7],0.884
same,NF-kB SEAP reporter activity,RAW-Dual [2]; [8],1.08
Nc1ccccc1NC(=O)c1ccc(CNC(=O)OCc2cccnc2)cc1,NF-kB SEAP reporter activity,RAW-Dual [2]; [7],0.921
same,NF-kB SEAP reporter activity,RAW-Dual [2]; [8],1.06
Cc1ccc(NC(=O)c2ccc(CN3CCN(C)CC3)cc2)cc1Nc1nccc(-c2cccnc2)n1,NF-kB SEAP reporter activity,RAW-Dual [2]; [7],1.31
same,NF-kB SEAP reporter activity,RAW-Dual [2]; [8],1.69
Nc1ccccc1NC(=O)c1ccc(CNC(=O)OCc2cccnc2)cc1 (library stock concentration (final ~1000-fold dilution): 10 mM),NF-kB SEAP reporter activity,RAW-Dual [1]; agonist: LPS (TLR4) 0.1 ug/mL,1.22
same,NF-kB SEAP reporter activity,RAW-Dual [1]; [4],1.02
same,NF-kB SEAP reporter activity,RAW-Dual [1]; [5],1.07
same,NF-kB SEAP reporter activity,RAW-Dual [1]; [6],1.14
Nc1ccccc1NC(=O)c1ccc(CNc2nccc(-c3cccnc3)n2)cc1 (library stock concentration (final ~1000-fold dilution): 10 mM),NF-kB SEAP reporter activity,RAW-Dual [3]; agonist: LPS (TLR4) 0.1 ug/mL,5.7
same,NF-kB SEAP reporter activity,RAW-Dual [3]; [4],3.2
same,NF-kB SEAP reporter activity,RAW-Dual [3]; [5],0.984
same,NF-kB SEAP reporter activity,RAW-Dual [3]; [6],1.9
Cc1ccc(NC(=O)c2ccc(CN3CCN(C)CC3)cc2)cc1Nc1nccc(-c2cccnc2)n1 (library stock concentration (final ~1000-fold dilution): 10 mM),NF-kB SEAP reporter activity,RAW-Dual [1]; agonist: LPS (TLR4) 0.1 ug/mL,1.23
same,NF-kB SEAP reporter activity,RAW-Dual [1]; [4],0.212
same,NF-kB SEAP reporter activity,RAW-Dual [1]; [5],1.55
same,NF-kB SEAP reporter activity,RAW-Dual [1]; [6],1.42
Nc1ccccc1NC(=O)c1ccc(CNc2nccc(-c3cccnc3)n2)cc1,NF-kB SEAP reporter activity,RAW-Dual [2]; [9],2.7
same,NF-kB SEAP reporter activity,RAW-Dual [2]; [10],2.58
O=P(O)(O)Oc1cccc2ccccc12 (library stock concentration (final ~1000-fold dilution): 10 mM),NF-kB SEAP reporter activity,RAW-Dual [1]; agonist: LPS (TLR4) 0.1 ug/mL,1.05
same,NF-kB SEAP reporter activity,RAW-Dual [1]; [4],0.917
same,NF-kB SEAP reporter activity,RAW-Dual [1]; [5],1.16
same,NF-kB SEAP reporter activity,RAW-Dual [1]; [6],0.879
O=P(O)(O)Oc1cccc2ccccc12,NF-kB SEAP reporter activity,RAW-Dual [2]; [8],1.08
O=C(/C=C/c1cncc(F)c1)c1c(-c2ccccc2)c2cc(Cl)ccc2[nH]c1=O,NF-kB SEAP reporter activity,RAW-Dual [2]; [9],0.157
same,NF-kB SEAP reporter activity,RAW-Dual [2]; [10],0.259
O=C(/C=C/c1cncc(F)c1)c1c(-c2ccccc2)c2cc(Cl)ccc2[nH]c1=O (library stock concentration (final ~1000-fold dilution): 10 mM),NF-kB SEAP reporter activity,RAW-Dual [3]; agonist: LPS (TLR4) 0.1 ug/mL,0.257
same,NF-kB SEAP reporter activity,RAW-Dual [3]; [4],0.212
same,NF-kB SEAP reporter activity,RAW-Dual [3]; [5],0.0981
same,NF-kB SEAP reporter activity,RAW-Dual [3]; [6],0.253
COC1/C=C/OC2(C)Oc3c(C)c(O)c4c(O)c(c(/C=N/N5CCN(C6CCCC6)CC5)c(O)c4c3C2=O)NC(=O)/C(C)=C/C=C/C(C)C(O)C(C)C(O)C(C)C(OC(C)=O)C1C (stereo unspecified) (library stock concentration (final ~1000-fold dilution): 10 mM),NF-kB SEAP reporter activity,RAW-Dual [1]; agonist: LPS (TLR4) 0.1 ug/mL,1.56
same,NF-kB SEAP reporter activity,RAW-Dual [1]; [4],0.892
same,NF-kB SEAP reporter activity,RAW-Dual [1]; [5],0.643
same,NF-kB SEAP reporter activity,RAW-Dual [1]; [6],0.742
COC1/C=C/OC2(C)Oc3c(C)c(O)c4c(O)c(c(/C=N/N5CCN(C6CCCC6)CC5)c(O)c4c3C2=O)NC(=O)/C(C)=C/C=C/C(C)C(O)C(C)C(O)C(C)C(OC(C)=O)C1C (stereo unspecified),NF-kB SEAP reporter activity,RAW-Dual [2]; [7],1.11
same,NF-kB SEAP reporter activity,RAW-Dual [2]; [8],0.969
O=C(O)CC[C@@H](O)C(=O)O,NF-kB SEAP reporter activity,"RAW-Dual [2]; library stock concentration (final ~1000-fold dilution): 10 mM water, cytotoxicity flag (confluency mask): not cytotoxic, agonist: Imiquimod (TLR7) […]",0.93
same,NF-kB SEAP reporter activity,"RAW-Dual [2]; library stock concentration (final ~1000-fold dilution): 10 mM water, cytotoxicity flag (confluency mask): not cytotoxic, agonist: MPLA (TLR4) […]",1.07
O=C(O)CC[C@@H](O)C(=O)O (library stock concentration (final ~1000-fold dilution): 10 mM water),NF-kB SEAP reporter activity,RAW-Dual [1]; agonist: LPS (TLR4) 0.1 ug/mL,1.44
same,NF-kB SEAP reporter activity,RAW-Dual [1]; [4],1.16
same,NF-kB SEAP reporter activity,RAW-Dual [1]; [5],1.17
same,NF-kB SEAP reporter activity,RAW-Dual [1]; [6],1.12
CC1(C)OCC(COC(=O)CCc2ccc(OCC(O)CNCCNC(=O)N3CCOCC3)cc2)O1.Cl (stereo unspecified),NF-kB SEAP reporter activity,RAW-Dual [2]; [7],0.97
same,NF-kB SEAP reporter activity,RAW-Dual [2]; [8],1.01
CC1(C)OCC(COC(=O)CCc2ccc(OCC(O)CNCCNC(=O)N3CCOCC3)cc2)O1.Cl (stereo unspecified) (library stock concentration (final ~1000-fold dilution): 10 mM),NF-kB SEAP reporter activity,RAW-Dual [1]; agonist: LPS (TLR4) 0.1 ug/mL,0.799
same,NF-kB SEAP reporter activity,RAW-Dual [1]; [4],0.908
same,NF-kB SEAP reporter activity,RAW-Dual [1]; [5],1.04
same,NF-kB SEAP reporter activity,RAW-Dual [1]; [6],0.926
CC(C)(C)OC(=O)Nc1ccc(-c2cc(C(=O)NCCCCCCC(=O)NO)no2)cc1 (library stock concentration (final ~1000-fold dilution): 10 mM),NF-kB SEAP reporter activity,RAW-Dual [3]; agonist: LPS (TLR4) 0.1 ug/mL,6.9
same,NF-kB SEAP reporter activity,RAW-Dual [3]; [4],1.11
same,NF-kB SEAP reporter activity,RAW-Dual [3]; [5],1.33
same,NF-kB SEAP reporter activity,RAW-Dual [3]; [6],1.21
CC(C)(C)OC(=O)Nc1ccc(-c2cc(C(=O)NCCCCCCC(=O)NO)no2)cc1,NF-kB SEAP reporter activity,RAW-Dual [2]; [9],0.912
same,NF-kB SEAP reporter activity,RAW-Dual [2]; [10],1.81
CC(C)C1C(=O)NC(CCCNC(=N)N)C(=O)NCC(=O)NC(CC(=O)O)C(=O)NC(Cc2ccccc2)C(=O)N1C.O=C(O)C(F)(F)F (stereo unspecified),NF-kB SEAP reporter activity,RAW-Dual [2]; [7],0.977
same,NF-kB SEAP reporter activity,RAW-Dual [2]; [8],1.11
CC(C)C1C(=O)NC(CCCNC(=N)N)C(=O)NCC(=O)NC(CC(=O)O)C(=O)NC(Cc2ccccc2)C(=O)N1C.O=C(O)C(F)(F)F (stereo unspecified) (library stock concentration (final ~1000-fold dilution): 10 mM),NF-kB SEAP reporter activity,RAW-Dual [1]; agonist: LPS (TLR4) 0.1 ug/mL,0.99
same,NF-kB SEAP reporter activity,RAW-Dual [1]; [4],1.01
same,NF-kB SEAP reporter activity,RAW-Dual [1]; [5],0.985
same,NF-kB SEAP reporter activity,RAW-Dual [1]; [6],0.921
